Experimental data taken from the supplement of paper PMC4954754.
± gives the uncertainty stated by the source.

What was measured:
HEK293T-Rex XBP1-RLuc = assay: XBP1-RLuc splicing reporter activation, triplicate, relative to 500 nM thapsigargin (% of thapsigargin); higher = stronger IRE1/XBP1s reporter activation; settings: 6.8 µM; 18 h; screen: confirmation
Description: (§1)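 HEK293T-Rex cells stably expressing the ERSE-firefly luciferase (BiP promoter, ATF6-preferring) or XBP1-splicing Renilla luciferase (IRE1/XBP1s) reporter, 1536-well plates, compound at 6.8 µM for 18 hr at 37 °C; luminescence read […] and expressed as % activation = 100*(compound - median DMSO)/(median 500 nM thapsigargin - median DMSO). Primary screen was single-pass; confirmation screen in triplicate (mean ± SD).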

HEK293T-Rex ERSE-FLuc = assay: ERSE-FLuc reporter activation, triplicate confirmation, relative to 500 nM thapsigargin (% of thapsigargin); higher = stronger ATF6/ERSE reporter activation; settings: 6.8 µM; 18 h; screen: confirmation
Description: as §1

| SMILES | XBP1-RLuc splicing reporter activation (HEK293T-Rex XBP1-RLuc) | ERSE-FLuc reporter activation (HEK293T-Rex ERSE-FLuc) |
| --- | --- | --- |
| COc1ccc2c(Cl)c(C(=O)Nc3ccccc3C(N)=O)sc2c1 | 4.82 ± 1.1 | 31.6 ± 1.1 |
| Cc1ccc(O)c(NC(=O)c2cc(CC(C)C)on2)c1 | 30.2 ± 2.4 | 84.4 ± 15 |
| O=c1[nH]c(/C=C2\C=Nc3ccccc32)c(O)n1-c1cccc(Cl)c1 | 47.9 ± 7.7 | 58.7 ± 9.3 |
| COc1ccc2oc(=Nc3cc(F)ccc3F)c(C(N)=O)cc2c1 | 4.22 ± 1 | 25.3 ± 4.6 |
| CCOc1ccc(NC(=O)c2cccc(F)c2)c([N+](=O)[O-])c1 | 1.77 ± 2.1 | 25.9 ± 2.4 |
| N#Cc1c(NC(=O)c2cnccn2)sc2c1CCCC2 | 2.98 ± 3.5 | 40.2 ± 22 |
| COc1cccc(/C=N/NC(=O)c2ccc(NC(=O)c3ccc(C)cc3)cc2)c1O | 86.3 ± 12 | 36.4 ± 11 |
| Oc1ccc(-c2csc(-c3cccnc3)n2)cc1O | 15.2 ± 0.9 | 29.3 ± 1.4 |
| COc1ccc(/C=C2\SC(=O)NC2=Nc2ccc(C)cc2)c(OC)c1 | 6.33 ± 0.42 | 26.8 ± 1.3 |
| N#Cc1c(NC(=O)c2cccc(F)c2)sc2c1CCC2 | 2 ± 0.56 | 25.9 ± 3.9 |
| N#Cc1c(NC(=O)c2ccc(Br)cc2)sc2c1CCCC2 | 1.92 ± 0.76 | 27.3 ± 5.2 |
| O=C1NC(=Nc2ccccc2)S/C1=C/c1ccc(O)c(O)c1 | 20.9 ± 2.1 | 38.4 ± 10 |
| Cc1ccc(/C=C(\C#N)C(=O)Nc2cccc(Cl)c2)o1 | 0.278 ± 1.4 | 26.2 ± 10 |
| Cc1ccc(Nc2nc(N)c3ccccc3n2)cc1Cl | 8.06 ± 2.4 | 34.8 ± 5.8 |
| Nc1ccc2nc(/C=C/c3ccccc3)[nH]c2c1 | 13.7 ± 0.35 | 36.7 ± 5.2 |
| CN(C)c1ccc(C2C(C#N)=C(N)Oc3c2sc2ccccc32)cc1[N+](=O)[O-] (stereo unspecified) | 9.04 ± 0.83 | 26 ± 0.29 |
| Cc1ccc2nc(/C(C#N)=C\c3cc(Cl)cc4c3OCOC4)[nH]c2c1 | 12.1 ± 2.3 | 51.3 ± 9.8 |
| Cc1ccc(O)c(NC(=O)c2cc(-c3ccco3)on2)c1 | 19 ± 4.5 | 74.4 ± 8.9 |
| Nc1ccc2sc(-c3cc(Cl)c(N)c(Cl)c3)nc2c1 | 10.16 ± 0.093 | 30.8 ± 2.4 |
| O=C(CC(=O)Nc1ccc2nc3n(c(=O)c2c1)CCCCC3)NCc1ccco1 | 22.3 ± 2.9 | 28 ± 11 |
| Cc1ccc2nc(NC(=O)c3cccc4ccccc34)sc2c1 | 4.94 ± 1.5 | 43.1 ± 7.8 |
| C=CCNC(=O)c1cc(-c2ccccc2)on1 | 5.5 ± 0.76 | 43.4 ± 5 |
| N#Cc1c(NC(=O)/C=C/c2ccco2)sc2c1CCCC2 | 11.3 ± 1.3 | 29.4 ± 2.5 |
| Oc1ccc(/C=N/Nc2cccc3cccnc23)c(O)c1 | 26 ± 1.3 | 40.8 ± 12 |
| O=C(N/N=C/c1ccc2c(c1)OCO2)c1cccc(F)c1 | 1.67 ± 0.99 | 27.1 ± 2.4 |

| SMILES | XBP1-RLuc splicing reporter activation (HEK293T-Rex XBP1-RLuc) | ERSE-FLuc reporter activation (HEK293T-Rex ERSE-FLuc) |
| --- | --- | --- |
| O=C(NC(c1ccccc1)c1ccccc1)c1csc(-c2cnccn2)n1 | 19 ± 0.61 | 30.5 ± 7.8 |
| CC(C)CC(c1nnnn1C1CCCC1)N1CCN(C(=O)c2ccco2)CC1 (stereo unspecified) | 10.6 ± 2.2 | 29.5 ± 1 |
| Nc1ccccc1NC(=O)c1ccc(C(F)(F)F)cc1 | 11.1 ± 2.7 | 27.2 ± 5.7 |
| Cc1ccccc1-c1cc(=O)c2cc(Cl)ccc2o1 | 8.38 ± 3.8 | 25.5 ± 3.8 |
| O=C(N/N=C/c1ccc(Cl)cc1Cl)c1ccc(O)c(O)c1 | 10.6 ± 0.64 | 25.8 ± 6.1 |
| COc1ccc(Nc2nccn3c(-c4ccsc4)cnc23)cn1 | 3.91 ± 0.5 | 38.1 ± 6.9 |
| CC(C)CNC(=O)c1cc(-c2ccc(F)cc2)no1 | 4.97 ± 1.2 | 26.6 ± 1.6 |
| Nc1ccccc1NC(=O)c1ccc(Cl)cc1 | 10 ± 0.7 | 33.6 ± 4.6 |
| CCOc1cc(/C=C2/NC(=O)N(c3cccc(Cl)c3)C2=O)ccc1O | 22.9 ± 1.5 | 30.5 ± 9.3 |
| Cc1cnc(NC(=O)c2sc3nc4c(C)cccc4cc3c2N)s1 | 32.6 ± 0.95 | 28.6 ± 7.1 |
| CCOc1ccc(NC(=O)c2ccc3c(c2)OCO3)c([N+](=O)[O-])c1 | -0.432 ± 2.4 | 30.1 ± 1.8 |
| CN1C(=O)/C(=C\c2ccc(O)c(O)c2)SC1=S | 13.9 ± 1.8 | 25.2 ± 1.4 |
| Cc1ccc(O)c(NC(=S)NC(=O)/C=C/c2ccco2)c1 | 1.05 ± 0.43 |  |
| O=C(N/N=C/c1ccc(O)c(O)c1)c1ccc(Br)cc1 | 20.9 ± 0.79 |  |
| Cc1ccc(NC(=O)/C=C/c2ccco2)nc1 | 5.22 ± 0.94 |  |
| COc1ccc(-c2nn(-c3ccccc3)cc2/C=C/C(=O)O)cc1[N+](=O)[O-] | 8.64 ± 1.1 |  |
| Cn1cccc1/C=C1/SC(=Nc2ccccc2)NC1=O | 5.98 ± 0.28 |  |
| COC(=O)c1c(NC(=O)CCl)sc(C(=O)Nc2cccc([N+](=O)[O-])c2)c1C | 12.1 ± 0.46 |  |
| O=C(/C=C/c1ccco1)Nc1ccc(Br)cc1Cl | -0.469 ± 0.9 |  |
| O=C(/C=C/c1ccccc1)Nc1ccc(Cl)cn1 | 1.96 ± 0.26 |  |
| N#Cc1c(NC(=O)c2ccc3c(c2)OCO3)sc2c1CCCC2 | 2.57 ± 0.57 |  |
| COc1ccc(-n2nnnc2SCC(N)=O)c(OC)c1 | 13.9 ± 1.2 |  |
| OCCNc1nc(Nc2ccc(Br)cc2)nc2ccccc12 | 23.4 ± 2.2 |  |
| CC(=O)N1CCc2c([nH]c3ccccc23)C12CCN(CCCOc1ccccc1)CC2 | 65.9 ± 4 |  |
| CCOc1cccc(C(=O)Nc2ccc(-c3nc4ccc(C(=O)c5ccccc5)cc4[nH]3)cc2)c1 | 94 ± 5 |  |

| SMILES | XBP1-RLuc splicing reporter activation (HEK293T-Rex XBP1-RLuc) | ERSE-FLuc reporter activation (HEK293T-Rex ERSE-FLuc) |
| --- | --- | --- |
| Cc1ccc(/C=N/NC(=O)c2cccc(Cl)c2)cc1 | 0.915 ± 0.53 |  |
| Cc1cc(C)nc(/N=C(\N)Nc2ccc(OCc3ccc(Cl)cc3)cc2)n1 | 81.2 ± 5.9 |  |
| CC(=O)Nc1ccc2nc(-c3ccc(OC(C)=O)cc3)sc2c1 | 21.7 ± 1 |  |
| Cc1cc(C)nc(/N=C(\N)Nc2ccc(OCCC(C)C)cc2)n1 | 101 ± 1.1 | 58.2 ± 6.3 |
| COc1ccc(/C=C/c2ccc3cccc(OC(C)=O)c3n2)cc1OC(C)=O | 6.25 ± 0.81 |  |
| N#C/C(=C\c1ccc(O)c(O)c1)C(=O)Nc1ccccc1 | 13.3 ± 0.68 | 29.5 ± 5.4 |
| O=C(CCc1ccccc1)Nc1ccc(Cl)cn1 | 0.292 ± 0.79 |  |
| CCN1C(=O)/C(=C\c2ccc(O)cc2O)SC1=S | 13.6 ± 1.7 |  |
| C=CCn1c(N2CCC(C(=O)NCCc3ccc(O)c(O)c3)CC2)nc2ccccc21 | 33.9 ± 2 |  |
| O=[N+]([O-])c1ccccc1N/N=C/c1ccc(O)c(O)c1 | 10.3 ± 1.3 |  |
| COc1cccc(/C=N\NC(=O)c2n[nH]c3c2CCC3)c1 | 2.25 ± 1 |  |
| NN1C(=O)/C(=C/c2ccc(O)c(O)c2)SC1=S | 16.7 ± 0.56 |  |
| O=C(N/N=C/c1cccc(Cl)c1Cl)c1ccccc1O | 6.36 ± 0.63 |  |
| CCCCNC(=O)c1cc(-c2ccc(F)cc2)on1 | 7.08 ± 0.26 |  |
| Cc1ccc(O)c(-c2cc(-c3ccc(F)cc3)n[nH]2)c1 | 3.17 ± 2.6 |  |
| COc1ccc(/C=C(\C#N)c2nc3ccccc3n2C)cc1 | -0.499 ± 0.016 |  |
| O=C(Nc1ccccc1O)c1ccc(NS(=O)(=O)c2cccc3cccnc23)cc1 | 14.2 ± 3.7 |  |
| O=[N+]([O-])c1ccccc1NC(=S)N/N=C/c1ccc(O)c(O)c1 | 8.61 ± 0.81 |  |
| Cc1cc(C)nc(/N=C(\N)Nc2ccc(OCc3ccccc3)cc2)n1 | 78.3 ± 5.3 | 53.1 ± 14 |
| Cc1ccc(O)c(N=CC2=C(O)c3ccccc3C2=O)c1 | 24.1 ± 1.3 |  |
| COc1ccc(/C(C)=N/OC/C(O)=C(\C#N)c2nc3ccccc3[nH]2)cc1OC | 24.6 ± 1.4 | 31.3 ± 11 |
| Cc1ccc2nc(/C(C#N)=C/c3ccc(O)cc3)[nH]c2c1 | 13.8 ± 1.6 |  |
| COc1ccc2[nH]c3c(N4CCCCC4)ncnc3c2c1 | 4.28 ± 0.66 |  |
| Cc1ccc2c(N)c(C(=O)c3ccc4c(c3)OCO4)sc2n1 | 5.3 ± 0.72 |  |
| Oc1cccc(/C=N/Nc2ccc(Cl)nn2)c1O | 19 ± 1.9 |  |
